Pf growth 96h = P. falciparum growth inhibition at 96 hour, primary screen for plastid delayed-death inhibitors; Potency, µM (highest dose often 28.7 µM), for the others: at the highest dose activity change, negative = inhibition, actives largely listed as inhibitors; P. falciparum luciferase reporter growth, 96 h; 320,000 tested, 6.9% active; further: on the % scale 0 is the no-effect control and ±100 the full control effect
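Infected RBCs, 2% Hct / 0.05% parasitemia final; luciferase-reporter P. falciparum; cpd 96 h, 37 C, 5% CO2; luciferase detection reagent; luminescence.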
Sm TGR inh = S. mansoni TGR enzyme inhibition; purified TGR, DTNB reduction, TNB absorbance 405 nm; 360,000 tested, 3% active; Potency, µM (series often up to 114 µM), for the others: at the highest dose activity change, negative = inhibition, usual class: inhibitors; Q962Y6; AID 485364; further: on the % scale 0 is the no-effect control and ±100 the full control effect; nearly all actives have a fitted effect of over 60% in size
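First, TGR (20 nM dispensed) and NADPH were mixed with compound. Second, a 15 min room-temperature incubation followed. Third, further NADPH and then DTNB were added to start the reaction. Finally, TNB absorbance was monitored kinetically.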
AmpC detergent = AmpC beta-lactamase inhibition with detergent present | AmpC hydrolysis of nitrocefin, absorbance 480 nm, 0.01% Triton | Potency, µM (titrated, usually from 114 µM), without a hit: top-dose activity change, negative = inhibition, actives largely listed as inhibitors | 370,000 tested, 0.041% active | AID 485294;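 further: 0% = no-compound wells and -100% = no-enzyme wells; nearly all actives have a fitted effect of over 25% in size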
Target sequence (P00811 whole entry, looked up): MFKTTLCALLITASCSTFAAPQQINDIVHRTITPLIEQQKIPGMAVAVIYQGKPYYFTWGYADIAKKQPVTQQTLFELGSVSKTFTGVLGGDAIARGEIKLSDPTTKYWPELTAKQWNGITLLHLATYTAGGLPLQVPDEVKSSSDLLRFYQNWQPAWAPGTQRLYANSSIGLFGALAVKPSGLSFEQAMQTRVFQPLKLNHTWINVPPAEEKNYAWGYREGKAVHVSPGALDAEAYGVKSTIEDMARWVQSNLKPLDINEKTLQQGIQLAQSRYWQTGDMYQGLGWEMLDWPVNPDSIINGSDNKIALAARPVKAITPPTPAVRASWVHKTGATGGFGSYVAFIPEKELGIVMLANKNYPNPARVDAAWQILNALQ
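AmpC (5.3 nM in the dispensed reagent) in 20 mM phosphate pH 7.0 with 0.01% (detergent screen) or 0.0001% Triton X-100 was preincubated with compounds for 15 min at room temperature. Nitrocefin was then added from an 800 uM solution, and hydrolysis was followed at 480 nm.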
SARS PLP yeast = SARS-CoV PLP inhibition in yeast. S. cerevisiae expressing SARS-CoV PLpro, growth rescue. Potency, µM (top dose mostly 32.9 µM), without a hit: top-dose activity, positive = growth rescue, usual class: activators. 330,000 tested, 0.19% active. AID 485353; calls by dose curve; further: 0% is about no effect; nearly all actives have a fitted effect of over 55% in size
Pf growth 48h = inhibits P. falciparum growth in the first generation, 48 h; P. falciparum luciferase growth in erythrocytes, 48 h; Potency, µM (doses to about 28.7 µM), for the others: at the top dose activity change, negative = inhibition, usual class: inhibitors; 310,000 tested, 5.9% active; AID 504832; further: on the % scale 0 is the no-effect control and ±100 the full control effect
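Luciferase-expressing parasites in RBCs, 2% Hct / 0.1% parasitemia final; RPMI 1640 + 0.5% Albumax; 37 C, 5% CO2, one generation; luminescence read-out, lower signal = inhibition.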
AmpC no deterg = inhibitors of E. coli AmpC beta-lactamase without detergent. Potency, µM (titrated, usually from 57.1 µM), inactives show at the highest dose activity change, negative = inhibition, most hits filed as inhibitors. P00811. AmpC nitrocefin hydrolysis, absorbance 480 nm, 0.0001% Triton. 330,000 tested, 0.52% active;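 further: plate controls were no compound for no effect and no enzyme for full effect; nearly all actives have a fitted effect of over 20% in size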
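AmpC (5.3 nM in the dispensed reagent) in 20 mM phosphate pH 7.0 with 0.01% (detergent screen) or 0.0001% Triton X-100 was preincubated with compounds for 15 min at room temperature. Nitrocefin was then added from an 800 uM solution, and hydrolysis was followed at 480 nm.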
* = called active by the depositor; [ ] = remark or other dose. This is a sample that favours compounds with a hit; in the whole collection about 12% have one here. Unless noted, the call rests on the fitted dose curve; in most records, active means well fitted curve in the direction sought with a large enough effect; inconclusive means small, poorly fitted or top-dose-only effect, or another doubt; inactive means no such curve, though single readings can be large; an effect the other way counts as inactive or inconclusive. Potency means the concentration at half of the fitted maximal effect.

How did CCc1ccc(N(CC(=O)Nc2ccc(NC(C)=O)cc2)S(=O)(=O)c2ccccc2)cc1 do in these assays?
Pf growth 96h: inconclusive; Sm TGR inh: 3%; AmpC detergent: -6%; SARS PLP yeast: -1%; Pf growth 48h: 13µM*; AmpC no deterg: -8%

What do the screens show for `CC(=O)c1c(C)[nH]c(C(=O)NCc2ccccc2)c1C`?
Pf growth 96h: inconclusive; Sm TGR inh: 6%; AmpC detergent: 2%; SARS PLP yeast: 1%; Pf growth 48h: 45%; AmpC no deterg: -15%

What do the screens show for `Cc1ccc(CSCC(=O)N/N=C/c2cccc(OC3CSC3)c2)cc1`?
Pf growth 96h: -11%; Sm TGR inh: -3%; AmpC detergent: -10%; SARS PLP yeast: 11%; Pf growth 48h: 0%; AmpC no deterg: -30%

How did CCC(C)NC(=O)CS(=O)Cc1nc(-c2ccccc2C)oc1C (centres undefined) do in these assays?
Pf growth 96h: -6%; Sm TGR inh: 8.9µM*; AmpC detergent: inconclusive; SARS PLP yeast: -5%; AmpC no deterg: 12%

How did Cc1ccc(NC(=O)N2CC3CCCN3c3ccccc32)c(C)c1 (centres undefined) do in these assays?
Sm TGR inh: -16%; AmpC detergent: -1%

What do the screens show for `COc1cccc(OC)c1C(=O)NNC(=O)c1cccc(COc2ccc3c(c2)CCC3)c1`?
Pf growth 96h: inactive; Sm TGR inh: -16%; AmpC detergent: 1%; SARS PLP yeast: -1%; Pf growth 48h: 2.3µM*; AmpC no deterg: -1%

How did Cc1ccc(N2CC(NC(=O)c3ccc4c(c3)OCO4)CC2=O)cc1 (centres undefined) do in these assays?
Sm TGR inh: 9%; AmpC detergent: -3%

How did COc1ccc(-c2ncncc2-c2ccc(OC)c(OC)c2)c(O)c1 do in these assays?
Pf growth 96h: -17%; Sm TGR inh: -23%; AmpC detergent: 0%; SARS PLP yeast: -1%; Pf growth 48h: -11%; AmpC no deterg: -9%

How did CCOC(=O)C1(CCOc2ccccc2)CCN(Cc2ccc(F)c(OC)c2)CC1 do in these assays?
Pf growth 96h: 15µM*; Sm TGR inh: 13%; AmpC detergent: -1%; SARS PLP yeast: 4%; Pf growth 48h: -65%; AmpC no deterg: 76%

How did O=C(/C=C/C=C/c1ccccc1)c1ccco1 do in these assays?
Pf growth 96h: 13%; Sm TGR inh: 10µM*; AmpC detergent: -9%; SARS PLP yeast: -2%; Pf growth 48h: 144%; AmpC no deterg: -29%

How did COc1ccc(-c2c(C)oc3c(CN4CCCC(C)C4)c(O)ccc3c2=O)cc1OC (centres undefined) do in these assays?
Pf growth 96h: inconclusive; Sm TGR inh: -2%; AmpC detergent: -1%; SARS PLP yeast: 1%; Pf growth 48h: inconclusive; AmpC no deterg: -21%

What do the screens show for `CN(Cc1ccccc1)S(=O)(=O)c1ccccc1Br`?
SARS PLP yeast: 13%; AmpC no deterg: -24%

Results for O=C(/C=C/c1ccccc1)NCc1ccc2c(c1)OCO2 ?
Pf growth 96h: 3%; Sm TGR inh: 2%; AmpC detergent: -5%; SARS PLP yeast: 0%; Pf growth 48h: 9%; AmpC no deterg: -23%

What do the screens show for `CCCCOc1cccc(C(=O)N(Cc2cccs2)c2ccc(OC)cc2)c1`?
Sm TGR inh: 0%; AmpC detergent: 17%

Results for Cn1c(NC(=O)C[n+]2cc(-c3ccc(F)cc3)n3c2CCC3)cc(=O)n(C)c1=O ?
Pf growth 96h: 0.59µM*; Sm TGR inh: -1%; AmpC detergent: inconclusive; SARS PLP yeast: 0%; Pf growth 48h: 3.7µM*; AmpC no deterg: -36%
